Source: PubChem BioAssay (NCATS)
“And” between values parts separate entries of the source, which are not always exact repeats. Equal values may be shown once. Inconclusive results are not listed. Unmarked numbers belong to inactive results. The source made the active and inactive calls. Calls follow the shape of the dose curve; as a rule, active = well fitted cell-killing curve with a large enough effect; inconclusive = small, poorly fitted or top-dose-only effect; inactive = flat fitted curve, though single readings scatter.

Test: Cellular viability qHTS for adrenocortical cancer (ACC) cell line NCI-H295R (AID 1963990); also: nearly all actives have a fitted effect of over 60% in size;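 as to activity change, negative = viability loss: 0% = DMSO only wells and -100% = full killing with cytotoxic reference compound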
Conditions: CellTiter-Glo ATP luminescence, 48 h; series mostly up to 46.1 µM; activity change, negative = viability loss: at the top concentration
Procedure, shortened: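 IC50 and maximal efficacy derive from four-parameter logistic modelling of titration curves, with reads scaled between DMSO-only wells (0%) and doxorubicin hydrochloride (100% inhibition). Compounds spanned up to 46 uM over 48 h.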

Compared with `COc1ccc(Nc2nccc(NCCO)n2)cc1`, `COc1ccc(-c2c(-c3ccc(O)cc3O)n[nH]c2C)cc1` is higher in “activity change, negative = viability loss” value: -14% for the first, 3.21% for the second.

First: C[C@]12CC[C@@H]3c4ccc(O)cc4CC[C@H]3[C@H]1[C@@H](O)[C@@H](O)[C@H]2O
Second: COC1CCC(C(=O)c2ccc3nc4c(cc3c2)CCCO4)CC1 (configuration not stated)
The “activity change, negative = viability loss” value of the first is higher: -0.0246% for the first, -11.6% for the second.

Going from `COC1CCC(N(C(=O)C2CCC(C)CC2)c2cc(C3=CCCCC3)sc2C(=O)O)CC1` (configuration not stated) to `CC(Cc1ccc(O)c(O)c1)(NN)C(=O)O` (configuration not stated), the “activity change, negative = viability loss” value falls from 29.2% to -13.5%.

Going from `NCc1c[nH]c(=S)n1[C@H]1CCc2c(F)cc(F)cc2C1` to `Cc1c(C)c2c(c(C)c1O)CCC(C)(COc1ccc(CC3SC(=O)NC3=O)cc1)O2` (configuration not stated), the “activity change, negative = viability loss” value falls from -3.01% to -10.4%.

First: CC(C)(N)C(=O)N[C@H](COCc1ccccc1)C(=O)N1CCC2(CC1)CN(S(C)(=O)=O)c1ccccc12
Second: CC(C)(C(=O)NCC(F)(F)C(F)(F)F)C(=O)N[C@@H]1C(=O)Nc2ccccc2-c2ccccc21
The “activity change, negative = viability loss” value of the first is lower: -29.6% for the first, -8.06% for the second.

Going from `N#Cc1ccc(NC(=O)Nc2ccccc2Br)c2n[nH]nc12` to `Cc1oncc1C(=O)Nc1ccc(C(F)(F)F)cc1`, the “activity change, negative = viability loss” value falls from -16.6% to -20.4%.

For `Cc1cccc(N(C)C(=S)Oc2ccc3ccccc3c2)c1`, the “activity change, negative = viability loss” value was -19.2%.

For `O=c1c(-c2ccc(O)cc2)coc2cc(O)cc(O)c12`, the Potency was “inactive”.
For `S=c1nc[nH]c2nc[nH]c12`, the Potency was 2.06 µM (active) and 4.47 µM (active).
For `COc1ccc(-c2coc3cc(O)cc(O)c3c2=O)cc1`, the Potency was 28.2 µM (active).
For `NS(=O)(=O)c1ccc(NC2=CC(=O)c3ccccc3C2=O)cc1`, the Potency was 3.98 µM (active).
